Several values for one entry are separate records, joined by “and”; a condition that tells them apart may be missing. Equal values may be shown once. Results filed as inconclusive are left out. More than one record can exist for a structure, and the calls need not agree. Activity calls are given as the source filed them. How the source made its calls: active means hit-call score of the fitted dose curve at least 0.9, where 1 is the maximum; inconclusive means response in the unintended direction; inactive means score below 0.9.
Target: Cellular tumor antigen p53 (Homo sapiens) (UniProt P04637)
Assay: TOX21_p53_BLA_p4_ratio: Tox21 HCT-116 p53 Agonism Beta-lactamase Assay, Ratio, Phase 4 (AID 2283601)
Text: TOX21_p53_BLA_p4 is a cell-based, single-readout assay that uses HCT116, a human intestinal cell line, […] in a 1536-well plate.TOX21_p53_BLA_p4_ratio is an assay readout measuring reporter gene via receptor activity and designed using inducible reporter (beta lactamase induction) detected with GAL4 b-lactamase reporter gene. The signal is derived from the ratio of cleaved (ch2) to uncleaved (ch1)reporter gene substrate used as the measure of target activity.Data from the assay component TOX21_p53_BLA_p4_ratio was analyzed into 1 assay endpoint. This assay endpoint, TOX21_p53_BLA_p4_ratio, was analyzed in the positive analysis fitting direction relative to DMSO as the negative control and baseline of activity. Using a type of inducible reporter, gain-of-signal activity can be used to understand changes in the reporter gene as they relate to the gene TP53. Furthermore, this assay endpoint can be referred to as a primary readout, because this assay has produced multiple assay endpoints where this ratio serves a reporter gene function to understand target activity. To generalize the intended target to other relatable targets, this assay endpoint is annotated to the DNA binding intended target family, where the subfamily is tumor suppressor.
Thawing Method: Place 14 mL of pre-warmed thaw medium into a 15 mL of conical tub. Remove the vial of cells to be thawed from liquid nitrogen and thaw rapidly by placing at 37C in a water bath with gentle agitation for 1-2 minutes. Decontaminate the vial by wiping with 70% ethanol before opening in a biological safety cabinet. Transfer the vial contents drop-wise into 14 mL of thaw medium in a sterile 15-mL conical tub. Centrifuge cells at 900 rpm for 4 minutes and resuspend in thaw medium. Transfer contents to the T75 tissue culture flask containing Thaw Medium and place flask in a humidified 37C/5% CO2 incubator. Switch to growth medium at first passage.Propagation Method: Aspirate medium, rinse once in DPBS, add 0.25% Trypsin/EDTA and swirl to coat the cell evenly. Add an equal volume of Growth Medium to inactivate Trypsin after 2-3 minutes incubation at 37C. Centrifuge cells at 900 rpm for 4 minutes and resuspend in growth medium. Cell should be passage or fed at least twice a week.Assay Protocol: Harvest cells from culture in growth medium and resuspend in assay medium. 2.2 Dispense 4000 cells/5 uL/well into 1536-well black/clear bottom plates using a Multidrop dispenser. After the cells were incubated at 37C for 5 hours, 23 nL of compounds dissolved in DMSO were transferred to the assay plate by a PinTool resulting in a 217-fold dilution. Incubate the plates for 16 hours at 37C, 5% CO2. Add 1 uL of 6X LiveBLAzer FRET B/G (CCF4-AM) Substrate Mixture to each well using a BioRAPTR dispenser and incubate the plates at room temperature for 2 hours. Measure fluorescence intensity at 460 and 530 nm emission and 405 nm excitation by an Envision detector. Data is expressed as the ratio of 460nm/530nm emissions. Add 4 uL of Cell-titer Glo to each well using BioRAPTR and incubate the plates at room temperature for 2 hours. Measure fluorescence intensity by a VewLux plate reader.

Cellular tumor antigen p53 (Homo sapiens), sequence (P04637 whole entry, looked up): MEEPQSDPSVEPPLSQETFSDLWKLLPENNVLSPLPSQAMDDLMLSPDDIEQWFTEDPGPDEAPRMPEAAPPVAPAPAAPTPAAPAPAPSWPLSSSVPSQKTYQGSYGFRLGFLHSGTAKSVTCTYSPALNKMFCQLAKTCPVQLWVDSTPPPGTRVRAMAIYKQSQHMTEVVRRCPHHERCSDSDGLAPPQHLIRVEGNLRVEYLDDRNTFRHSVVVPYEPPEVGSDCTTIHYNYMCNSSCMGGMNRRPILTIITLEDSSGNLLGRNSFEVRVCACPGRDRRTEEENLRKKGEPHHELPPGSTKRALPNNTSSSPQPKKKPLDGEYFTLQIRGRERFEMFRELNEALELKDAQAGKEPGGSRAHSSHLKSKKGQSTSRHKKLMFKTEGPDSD

| SMILES | outcome | AC50 |
| --- | --- | --- |
| CCCOc1nn(C(=O)NS(=O)(=O)c2ccccc2C(=O)OC)c(=O)n1C | inactive | – |
| CCCOCC(=Nc1ccc(Cl)cc1C(F)(F)F)n1ccnc1 | – | 46.2 µM (active) |
| S=C1NCCN1 | inactive | – |
| CCOP(=S)(OCC)SCCSCC | inactive | – |
| COP(=O)(NC(C)=O)SC (stereo not given) | inactive | – |
| CC(Oc1cccc(Cl)c1)C(=O)O (stereo not given) | inactive | – |
| CCNc1nc(Cl)nc(NC(C)(C)C#N)n1 | inactive | – |
| CC(COc1ccc(Oc2ccccc2)cc1)Oc1ccccn1 (stereo not given) | inactive | – |
| Cc1nn(-c2cc(NS(C)(=O)=O)c(Cl)cc2Cl)c(=O)n1C(F)F | inactive | – |
| CCC(=NOC/C=C/Cl)C1=C(O)CC(C2CCOCC2)CC1=O (stereo not given) | inactive | – |
| CCOP(=S)(OCC)OC(Cl)C(Cl)(Cl)Cl (stereo not given) | inactive | – |
| CCOC(=O)CC(SP(=O)(OC)OC)C(=O)OCC (stereo not given) | inactive | – |
| COP(=O)(OC)SCn1c(=O)oc2cc(Cl)cnc21 | inactive | – |
| CNC(=O)ON=C(C)SC | inactive | – |
| CN1COCN(Cc2cnc(Cl)s2)C1=N[N+](=O)[O-] | inactive | – |
| CCc1cccc(C)c1N(C(=O)CCl)C(C)COC (stereo not given) | inactive | – |
| CCOC(=O)COc1cc(-c2nn(C)c(OC(F)F)c2Cl)c(F)cc1Cl | inactive | – |
| COc1ccc(C(=CC(=O)N2CCOCC2)c2ccc(Cl)cc2)cc1OC | inactive | – |
| Nc1nc(N)nc(NC2CC2)n1 | inactive | – |
| CN(C)C(=O)Nc1cccc(C(F)(F)F)c1 | inactive | – |

| SMILES | outcome | AC50 |
| --- | --- | --- |
| CCC(CC)Nc1c([N+](=O)[O-])cc(C)c(C)c1[N+](=O)[O-] | inactive | – |
| CC(=NC#N)N(C)Cc1ccc(Cl)nc1 | inactive | – |
| CC(C1CC1)C(O)(Cn1cncn1)c1ccc(Cl)cc1 (stereo not given) | inactive | – |
| C[Si](Cn1cncn1)(c1ccc(F)cc1)c1ccc(F)cc1 | inactive | 55.6 µM (active) |
| C#CC(C)(C)NC(=O)c1cc(Cl)cc(Cl)c1 | inactive | – |
| COP(=O)(OC)C(O)C(Cl)(Cl)Cl (stereo not given) | inactive | – |
| CNC(=O)Oc1cccc2c1OC(C)(C)O2 | inactive | – |
| O=c1ccc(=O)[nH][nH]1 | inactive | – |
| CCCCOC(=O)[C@@H](C)Oc1ccc(Oc2ccc(C#N)cc2F)cc1 | inactive | – |
| CSc1nnc(C(C)(C)C)c(=O)n1N | inactive | – |
| C[N+]1(C)CCCCC1 | inactive | – |
| CON=C(C(=O)OC)c1ccccc1CON=C(C)c1cccc(C(F)(F)F)c1 | – | 1.65 µM (active) |
| CCOP(=S)(Oc1cnc(C(C)(C)C)nc1)OC(C)C (stereo not given) | inactive | – |
| CC1(C(=O)Nc2ccc(O)c(Cl)c2Cl)CCCCC1 | inactive | – |
| N#CSCSC#N | – | 36.5 µM (active) and 18.1 µM (active) |
| FC(F)C(F)(F)OCC(Cn1cncn1)c1ccc(Cl)cc1Cl (stereo not given) | inactive | – |
| CC1=NNC(=O)N(/N=C/c2cccnc2)C1 | inactive | – |
| CNC(=O)ON=C(SC)C(=O)N(C)C | inactive | – |
| CCCSP(=O)(OCC)Oc1ccc(Br)cc1Cl (stereo not given) | inactive | – |

Source: PubChem BioAssay (EPA / NIEHS)
